Compound activity deposited in PubChem BioAssay by several laboratories.
This is a sample that favours compounds with a hit; in the whole collection about 3.3% have one here.
PfM18AAP inh: PfM18AAP inhibitors, malaria aminopeptidase, primary screen, biochemical, QFRET, recombinant enzyme; M18 aspartyl aminopeptidase (Plasmodium falciparum 3D7); H-Glu-NHMec fluorogenic cleavage; inhibition, % at 7.35 µM; 290,000 compounds, 1.2% hits; AID 1822, 2009;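 active means inhibition above the campaign mean inhibition over all tested compounds plus 3 SD, cut at about 28% in these data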;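 further: 0% = plate median of test compound wells and 100% = 2 mM ZnCl2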
PfG6PD inh: PfG6PD enzyme inhibitors, primary screen, biochemical, fluorescence intensity, uHTS; glucose-6-phosphate dehydrogenase-6-phosphogluconolactonase (Plasmodium falciparum 3D7); PfGluPho enzyme, NADPH resazurin-diaphorase fluorescence; inhibition, % at 20 µM; 350,000 compounds, 0.78% hits;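 active means inhibition reaching at least a set limit at 20 µM in the primary screen, cut at about 59% in these data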;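 further: 0% = DMSO wells with substrate and 100% = DMSO wells lacking glucose-6-phosphate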
UHRF1 binding: UHRF1 methylated DNA binding inhibitors, primary screen, counter-screen for MBD2 inhibitor project, biochemical, TR-FRET, human UHRF1, single concentration; E3 ubiquitin-protein ligase UHRF1 (Homo sapiens), Q96T88; UHRF1 binding to methylated oligo; inhibition, % at 4.4 µM; 370,000 compounds, 0.75% hits; in the data active means inhibition above about 21%;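 further: UHRF1 SRA domain binding a hemimethylated CpG hairpin DNA probe; 0% = median of test compound wells and 100% = reference inhibitor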
PRMT1 inh: PRMT1 methyltransferase inhibitors, primary screen, biochemical, fluorescence polarization; Protein arginine N-methyltransferase 1 (Homo sapiens), Q99873; recombinant PRMT1, activity-based probe fluorescence polarization; inhibition, % at 2.79 µM; 370,000 compounds, 1.3% hits;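 active means inhibition above about 21% made by adding two undisclosed values, limit read from the data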
Target sequence (Q99873 whole entry, looked up): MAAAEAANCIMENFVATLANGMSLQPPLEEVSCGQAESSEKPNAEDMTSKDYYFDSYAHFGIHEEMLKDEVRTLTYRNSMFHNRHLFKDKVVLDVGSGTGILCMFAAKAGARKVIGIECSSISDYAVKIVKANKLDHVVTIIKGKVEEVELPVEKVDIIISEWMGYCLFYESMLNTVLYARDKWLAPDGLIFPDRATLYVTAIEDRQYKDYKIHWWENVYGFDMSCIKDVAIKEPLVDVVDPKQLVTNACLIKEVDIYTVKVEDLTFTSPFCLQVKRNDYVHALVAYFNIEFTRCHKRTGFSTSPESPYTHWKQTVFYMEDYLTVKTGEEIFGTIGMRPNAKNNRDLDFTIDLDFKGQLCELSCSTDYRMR
MBD2 DNA inh: inhibitors of MBD2 binding to methylated DNA, primary screen, biochemical, TR-FRET, DNA-binding domain, human. Methyl-CpG-binding domain protein 2 (Homo sapiens), Q9UBB5. MBD2 binding to methylated oligonucleotide. inhibition, % at 4.4 µM. 370,000 compounds, 0.31% hits; in the data active means inhibition above about 13%
PRMT1 confirm: PRMT1 methyltransferase inhibitors, confirmation, biochemical, fluorescence polarization, triplicate | shares compounds with PRMT1 inh | recombinant His-PRMT1, activity-based probe fluorescence polarization | inhibition, % at 2.79 µM | 3,300 compounds, 42% hits;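 active means mean inhibition across replicates above the hit cutoff derived for the earlier primary screen, cut at about 22% in these data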
Numbers without * were called inactive; . = no result given.

SMILES | PfM18AAP inh | PfG6PD inh | UHRF1 binding | PRMT1 inh | MBD2 DNA inh | PRMT1 confirm
COC(=O)[C@@H](N)CS | 21 | 53 | 2 | 49* | 0 | 75*
CCOC(=O)C1CCN(C(=S)NC(=O)c2cccs2)CC1 | 10 | 4 | 2 | 7 | 3 | .
S=C1NCN(CC2CC2)CN1 | . | . | 0 | 6 | 3 | .
Cc1ccc(Cn2nnc3c2-c2cc(F)ccc2S(=O)(=O)N(C(C)(C)C)C3)cc1 | . | . | 4 | -4 | 3 | .
COc1ccc(/C=C/C(=O)c2ccc3c(c2)OCCO3)cc1[N+](=O)[O-] | -7 | 5 | 0 | 1 | -7 | .
CC1=C(C(=O)O)N2C(=O)[C@@H](NC(=O)[C@H](N)c3ccccc3)[C@H]2SC1 | 3 | . | . | . | . | .
CS(=O)(=O)N1CCN(c2ccc([N+](=O)[O-])c(SCc3ccco3)c2)CC1 | 20 | 14 | -3 | 33* | 0 | 2
O=C(NC1CCCCN(Cc2cccc(F)c2)C1=O)c1ccc(F)cc1 (stereo not drawn) | . | . | 0 | 2 | -1 | .
COc1cc(CCC(=O)N2CC(C)OC(C)C2)cc(OC)c1OC (stereo not drawn) | 4 | -2 | 2 | 0 | -7 | .
O=[N+]([O-])c1ccc(S(=O)(=O)NCCS(=O)(=O)N2CCN(c3ccccc3)CC2)cc1 | 4 | 13 | -1 | 0 | -1 | .
CN1/C(=C/C(=O)c2ccc(Cl)cc2)Sc2cc3c(cc21)OCO3 | 32* | 26 | -4 | 33* | -5 | 3
COc1cc(OC)c2c(O)c3c(=O)cc(C)oc3c(-c3c(OC)cc4cc5c(c(O)c4c3O)C(=O)CC(C)(O)O5)c2c1 (stereo not drawn) | . | . | 3 | -4 | 7 | .
CN1CCc2nc(SCC(=O)Nc3cccc(F)c3)c(C#N)c(-c3cccs3)c2C1 | 6 | 33 | -5 | 65* | 1 | 23*
Cc1ccc(C2C(C(=O)c3ccco3)=C(O)C(=O)N2c2nnc(C)s2)cc1 (stereo not drawn) | 2 | 6 | 1 | 30* | -1 | 5
CCc1ccccc1OCC(=O)OCC(=O)Nc1cc(C)on1 | . | 7 | -1 | 0 | 1 | .
Cc1ccc(SCC(=O)N=C2NC(=O)CS2)cc1 | 14 | -16 | 2 | 52* | -5 | 3
CN(c1ccccc1)S(=O)(=O)c1ccc(NC(=O)c2nc(S(C)(=O)=O)ncc2Cl)cc1 | -67 | 45 | 0 | 40* | -3 | 49*
C1CSC2(N1)C1CC3CC(C1)CC2C3 (stereo not drawn) | 0 | -3 | 7 | 51* | -3 | 35*
Cc1cc(SCC(=O)NN)c2cc(Br)ccc2n1 | -2 | 24 | -4 | 64* | 3 | 60*
CCCCNC(=O)C1(C(=O)c2ccc(OC)cc2)CC(C(=O)OCC)=NO1 (stereo not drawn) | . | . | 0 | -1 | 3 | .
CCCCN1C(=O)CC(SC2CC(=O)N(CCCC)C2=O)C1=O (stereo not drawn) | . | -6 | 7 | 57* | 2 | 17
O=C(O)c1ccc([N+](=O)[O-])nc1 | . | -9 | 2 | -1 | -2 | .
Cc1cc(=S)nc(-c2ccccn2)[nH]1 | -13 | 12 | 1 | 33* | -5 | 12
Nc1ccc2c3c(cccc13)CC2 | 27 | 27 | -6 | 66* | -2 | 9
COc1ccc(S[C@]2(C(=O)N(C)C)CC(=O)N(C(=O)C3CC3)[C@@H]2c2ccc(OC)cc2)cc1 | . | . | 1 | 42* | 1 | 34*
SMILES | PfM18AAP inh | PfG6PD inh | UHRF1 binding | PRMT1 inh | MBD2 DNA inh | PRMT1 confirm
O=C1CC(NCc2ccc3c(c2)OCO3)C(=O)N1Cc1ccc2c(c1)OCO2 (stereo not drawn) | -25 | 1 | -1 | 56* | -1 | 0
Cc1c(C(=O)O)nn(-c2cccc(C(F)(F)F)c2)c(=O)c1C#N | 0 | -17 | 5 | 29* | 9 | 0
O=C(O)c1ccc(-c2ccco2)n1Cc1ccccc1 | 1 | -5 | 14 | 29* | 4 | 6
CC1=C(C(=O)Nc2ccccc2)C(c2ccc(C)o2)n2c(s/c(=C\c3ccco3)c2=O)=N1 (stereo not drawn) | 23 | 5 | 16 | 53* | 11 | -3
COc1ccc(CCN(C)C(=O)CN2C(=O)c3ccccc3S2(=O)=O)cc1OC | -5 | 12 | 7 | -2 | -3 | .
CCc1ccccc1NC(=O)C1C2C=CC(O2)C1C(=O)O (stereo not drawn) | -11 | -2 | -2 | 7 | 2 | .
CN=C1S/C(=C/c2cc(C)n(-c3ccc(Cl)cc3F)c2C)C(=O)N1C | . | . | -1 | 2 | -2 | .
S=c1[nH]nc(-c2ccc(Cl)cc2)n1/N=C/C=C/c1ccco1 | 16 | 17 | 9 | 31* | 2 | 5
NC(=S)N/N=C/c1c(O)c(Br)cc2oc3c(c12)CCCC3 | 8 | -14 | -5 | 0 | -6 | .
COc1cc2c3c([nH]c2cc1F)C(=O)NCC3 | . | 11 | -2 | 2 | -6 | .
O=C(O)c1ccc(S(=O)(=O)Cc2ccccc2)cc1 | 18 | -8 | 4 | 25* | -2 | 17
Cc1c(N2C(=O)/C(=C/c3ccccc3)SC2=S)c(=O)n(-c2ccccc2)n1C | 15 | -13 | -7 | 9 | -8 | .
NC(=O)c1ccccc1NCC(=O)c1ccc(F)cc1 | 11 | -117 | -1 | 34* | 5 | 3
CC(C)(C)N1OC2CC1c1nc3ccccc3n1C2 (stereo not drawn) | . | -1 | 2 | 1 | 1 | .
Cc1ccc(CN(Cc2cc3cc4c(cc3[nH]c2=O)OCCO4)Cc2nnnn2Cc2ccco2)cc1 | 30* | 29 | 3 | 43* | 0 | 13
COc1ccc2cc(C3CC(c4ccco4)=NN3S(C)(=O)=O)c(Cl)nc2c1 (stereo not drawn) | -17 | 20 | -1 | 25* | -4 | 10
CC(C)C(=O)NCCCc1ccccc1 | -1 | -14 | 1 | 0 | 3 | .
Cc1c(Cc2ccc3c(c2)OCO3)sc(NC(=O)c2ccccc2)c1C(N)=O | 3 | 3 | 0 | 14 | 0 | .
COc1cc(O)c(C(CC(=O)N2CCCC(C)C2)c2ccccc2)c(OC)c1 (stereo not drawn) | . | . | 13 | -1 | 8 | .
O=C1NC(=O)C2(N1)C(=O)c1cccc3cccc2c13 (stereo not drawn) | . | -4 | -57 | 139* | -21 | 72*
NC(=O)CNc1ncc(C(F)(F)F)cc1Cl | 1 | 6 | -1 | 1 | -2 | .
